Data taken from PubChem BioAssay (Tox21).
Results filed as inconclusive are left out. Active and inactive are the calls of the source. Calls follow the shape of the dose curve; as a rule, active = well fitted curve in the direction sought with a large enough effect in the repeat runs; inconclusive = weak or mixed curves; inactive = no such curve, though single readings can be large; an effect the other way counts as inactive or inconclusive.

What was measured:
[1] = qHTS RealTime-Glo MT Cell Viability Assay in HEK293 cells - 0 hour (AID 1224880); also: top concentration of the series differs between compounds; nearly all actives have a fitted effect of over 45% in size
Procedure, shortened: (§1)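 Luminescence readout at each listed time point; HEK293, 600 cells/well, RealTime-Glo MT reagent added with cells; compounds pinned (23 nL in DMSO) after 5 h at 37 C; continuous culture at 37 C.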

[2] = A CellTox Green Cytotoxicity Assay to monitor cytotoxicity in HEK293 cells - 32 hour (AID 1224881); also: nearly all actives have a fitted effect of over 40% in size
Procedure, shortened: (§2)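 Read-out: fluorescence of a cell-impermeant cyanine dye staining DNA of dead cells, proportional to cytotoxicity. HEK293, 600 cells/well with reagent, compound (23 nL DMSO) added after 5 h; reads at 0, 8, 16, 24, 32, 40 h.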

[3] = A CellTox Green Cytotoxicity Assay to monitor cytotoxicity in HepG2 cells - 0 hour (AID 1224882); also: nearly all actives have a fitted effect of over 35% in size
Procedure, shortened: (§3)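 HepG2, 600 cells/well premixed w/ CellTox Green; 5 h settle, 37 C/5% CO2; pintool cpd add (DMSO); 37 C, 40 h; fluorescence read at 0, 8, 16, 24, 32, 40 h.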

[4] = A CellTox Green Cytotoxicity Assay to monitor cytotoxicity in HepG2 cells - 32 hour (AID 1224883); also: nearly all actives have a fitted effect of over 50% in size
Procedure, shortened: as §3

[5] = A CellTox Green Cytotoxicity Assay to monitor cytotoxicity in HEK293 cells - 8 hour (AID 1224884); also: nearly all actives have a fitted effect of over 35% in size
Procedure, shortened: as §2

[6] = qHTS RealTime-Glo MT Cell Viability Assay in HepG2 cells - 16 hour (AID 1224885); also: nearly all actives have a fitted effect of over 50% in size
Procedure, shortened: (§4)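 Cells + NanoLuc/prosubstrate dispensed (600 cells/well) → 5 h at 37 C/5% CO2 → compounds in DMSO transferred → 40 h incubation at 37 C, luminescence read at 0, 8, 16, 24, 32, 40 h.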

[7] = qHTS RealTime-Glo MT Cell Viability Assay in HEK293 cells - 24 hour (AID 1224886); also: top concentration of the series differs between compounds; nearly all actives have a fitted effect of over 50% in size
Procedure, shortened: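 Tox21 10K qHTS, HEK293, 600 cells/well, RealTime-Glo reagent co-dispensed with cells; 5 h preincubation, compound by pintool, 37 C, luminescence at 0–40 h.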

[8] = qHTS RealTime-Glo MT Cell Viability Assay in HEK293 cells - 8 hour (AID 1224887); also: top concentration of the series differs between compounds; nearly all actives have a fitted effect of over 50% in size
Procedure, shortened: as §1

[9] = A CellTox Green Cytotoxicity Assay to monitor cytotoxicity in HEK293 cells - 16 hour (AID 1224888); also: nearly all actives have a fitted effect of over 35% in size
Procedure, shortened: as §2

[10] = qHTS RealTime-Glo MT Cell Viability Assay in HepG2 cells - 0 hour (AID 1224889); also: nearly all actives have a fitted effect of over 50% in size
Procedure, shortened: as §4

Measured: Potency

Cc1cc2nc(N)sc2cc1C
inactive: all assays above

O=Cc1ccc(F)c(Br)c1
inactive: all assays above

O=C(CCCl)NCc1ccccc1
inactive: all assays above

C[C@]12C(=O)OC(=O)[C@H]1[C@H]1C=C[C@@H]2C1
inactive: all assays above

O=c1[nH]c(=O)n([C@H]2C[C@H](O)[C@@H](CO)O2)cc1C(F)(F)F
inactive: all assays above

OCC(CBr)(CBr)CBr
inactive: all assays above

CC(=O)OC1C2(C)CCC(C2)C1(C)C (stereo not drawn)
inactive: all assays above

CN1CCN(c2c(F)cc3c(=O)c(C(=O)O)cn4c3c2SCC4)CC1
inactive: all assays above

CC1=C(CC(=O)O)c2cc(F)ccc2/C1=C\c1ccc(S(C)(=O)=O)cc1
inactive: all assays above

COC(C)CCO (stereo not drawn)
inactive: all assays above

CC(C)CC(=O)OCc1ccccc1
inactive: all assays above

CCCOCCC
inactive: all assays above

C=Cc1ccccc1
inactive: all assays above

OCCN(CCO)CCN(CCO)CCO
inactive: all assays above

CC(C)C(=O)OC/C=C/c1ccccc1
inactive: all assays above

O=C(C(Cl)Cl)N1CCOC12CCCCC2
inactive: all assays above

O=C(O)c1cccc(Cl)c1Cl
inactive: all assays above

CN(CC1(C)CCCO1)S(=O)(=O)c1ccc(Cl)c(S(N)(=O)=O)c1 (stereo not drawn)
inactive: all assays above

O=C1N(c2ccccc2)c2ccccc2C1(Cc1ccncc1)Cc1ccncc1
inactive: all assays above

CCCC1CCC(=O)O1 (stereo not drawn)
inactive: all assays above

CCCCN1C[C@H](O)[C@@H](O)[C@H](O)[C@H]1CO
inactive: all assays above

CCCCNc1cc(C(=O)O)cc(S(N)(=O)=O)c1Oc1ccccc1
not listed: [8]
inactive: all other assays above

O=C1CCN(c2ccccc2)N1
not listed: [8]
inactive: all other assays above
